Screening data deposited in PubChem BioAssay by Broad Institute.
NOMO-1 viab: STK33 inhibitor candidate reducing NOMO-1 cell viability; NOMO-1 AML viability, CellTiter-Glo luminescence, 72 h; inhibition, % (concentration not given with the values); 37,000 compounds, 7.5% hits; AID 2330; in the data active = inhibition above about 80%; inconclusive = no clear call, values can overlap the other calls
Hedgehog inh: Sonic Hedgehog pathway inhibition | Shh-LIGHT2 Gli-luciferase reporter, 30 h | inhibition, % (concentration not given with the values) | AID 2313 | 22,000 compounds, 2.1% hits;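 active = mean inhibition across valid replicates above about 65%, limit read from the data; inconclusive = mean under the limit, yet half or more replicates past it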;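 note: pathway switched on by Shh-conditioned medium diluted 1 in 25 in low serum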
PD-1 reverse act: reversal of PD-1 mediated T-cell inhibition. primary human CD4 T cells, PD-L1 beads, CellTiter-Glo 96 h. activation, % (no concentration beside the values). 29,000 tested, under 10 active. AID 2316; call rule not given here
Each line names hits and unclear results; the compound was inactive in the other large screens. An excerpt weighted towards active compounds, which were near 7.7% of everything screened.

C/C=C/C(O)C(C)CC(C)C(OC(=O)CCC(=O)O)C(C)/C=C/C=C/C=C(\C)C(=O)O (configuration not stated)	NOMO-1 viab inconclusive
C[C@H]1CN([C@@H](C)CO)C(=O)Cc2cc(NS(=O)(=O)c3ccccc3)ccc2O[C@H]1CN(C)Cc1ccc(-c2ccccc2)cc1	none
C[C@@H]1CN([C@H](C)CO)C(=O)c2cccc(NC(=O)c3nc4ccccc4s3)c2O[C@H]1CN(C)Cc1ccc(-c2ccccc2)cc1	none (no result: PD-1 reverse act)
C[C@H]1CC2C([C@@H](O)C[C@@]3(C)C2CC[C@]3(O)C(=O)CO)[C@@]2(C)C=CC(=O)C=C12 (some centres not stated)	none (no result: PD-1 reverse act)
COc1ccc(-c2nc3ccccc3s2)cc1NC(=O)COc1ccc(Br)cc1	none (no result: Hedgehog inh)
CCOc1ccc(-c2nc3ccc(-c4nc5ccc(N6CCN(C)CC6)cc5[nH]4)cc3[nH]2)cc1	NOMO-1 viab 116 (no result: PD-1 reverse act)
CSc1nc2sc3c(c2c2nnc(SCC(=O)Nc4ccccc4)n12)CCC3	NOMO-1 viab 129 (no result: Hedgehog inh)
O/N=C(\Cn1cncn1)c1ccc(Cl)cc1Cl	none
Cc1ccc(S(=O)(=O)NCC(=O)N2CCC(C)CC2)cc1	none (no result: Hedgehog inh)
C[C@H](CO)N1C[C@H](C)[C@H](CN(C)Cc2ccccc2)Oc2ccc(NC(=O)Nc3ccccc3)cc2C1=O	none (no result: Hedgehog inh)
O=C(COc1ccc(Cl)cc1)Nc1ccc2oc(-c3cccc(F)c3)nc2c1	none (no result: Hedgehog inh)
O=C(CSc1n[nH]c(-c2ccco2)n1)N1c2ccccc2Sc2ccccc21	none (no result: Hedgehog inh, PD-1 reverse act)
C[C@@H]1CN([C@H](C)CO)C(=O)Cc2cc(NC(=O)CCN3CCOCC3)ccc2O[C@H]1CN(C)Cc1ccc(-c2ccccc2)cc1	none
C[C@H]1CN([C@@H](C)CO)C(=O)c2cccc(NC(=O)c3nc4ccccc4s3)c2O[C@H]1CN(C)Cc1ccc(Cl)c(Cl)c1	NOMO-1 viab 96.3
C[C@@H]1CN([C@H](C)CO)C(=O)c2cc(NC(=O)Nc3ccc(C(F)(F)F)cc3)ccc2O[C@H]1CN(C)Cc1ccc(Oc2ccccc2)cc1	none (no result: PD-1 reverse act)
CNC(=S)Nc1cc(Cl)cc(Cl)c1	none
C[C@H](CO)N1C[C@H](C)[C@H](CN(C)Cc2ccc(-c3ccccc3)cc2)Oc2ccc(NC(=O)Nc3ccc(C(F)(F)F)cc3)cc2CC1=O	NOMO-1 viab 126
Cc1cc(I)ccc1NC(=O)CN(c1cc(Cl)ccc1C)S(C)(=O)=O	none (no result: Hedgehog inh)
CC(=O)O[C@@H]1CC[C@@]2(C)C(CC[C@@H](C)[C@]23Cc2c(O)cc4c(c2O3)CNC4=O)C1(C)C (some centres not stated)	none
CN(C)CCCn1cc(C2=C(c3c[nH]c4ccccc34)C(=O)NC2=O)c2ccccc21	NOMO-1 viab inconclusive (no result: PD-1 reverse act)
Cc1cc(C)cc(NC(=O)COc2ccc3cc(-c4ccccc4)c(=O)oc3c2)c1	none (no result: Hedgehog inh)
C[C@H](CO)N1C[C@H](C)[C@H](CN(C)Cc2ccc(-c3ccccc3)cc2)Oc2ccc(NC(=O)Nc3ccc(F)cc3)cc2C1=O	NOMO-1 viab 104 (no result: Hedgehog inh)
CC(=O)O[C@@H]1C=C[C@@]2(C)C(C[C@@H](OC(C)=O)[C@@]3(C)C4=CC(=O)O[C@@H](c5ccoc5)[C@]4(C)CCC23)C1(C)C (some centres not stated)	NOMO-1 viab 106 (no result: PD-1 reverse act)
C[C@H]1CN([C@@H](C)CO)C(=O)c2cc(NC(=O)Nc3ccc(C(F)(F)F)cc3)ccc2O[C@H]1CN(C)Cc1ccc(Cl)c(Cl)c1	NOMO-1 viab 106.9
COC(=O)CN(c1cc([N+](=O)[O-])ccc1OC)S(C)(=O)=O	NOMO-1 viab 99.7 (no result: Hedgehog inh, PD-1 reverse act)
CCCNC(=O)[C@H]1O[C@@H]1C(=O)N[C@H](C(=O)N1CCC[C@H]1C(=O)OC)C(C)CC (some centres not stated)	NOMO-1 viab 141
COc1cccc2cc(-c3nnc(SCC(=O)Nc4cccc(SC)c4)n3C)oc12	none (no result: Hedgehog inh)
C[C@H](CO)N1C[C@H](C)[C@H](CN(C)S(=O)(=O)c2cn(C)cn2)Oc2ccc(NC(=O)Nc3ccc(C(F)(F)F)cc3)cc2CC1=O	NOMO-1 viab 125 (no result: PD-1 reverse act)
C[C@@H]1CCCCO[C@@H](CN(C)Cc2ccc(C(F)(F)F)cc2)[C@@H](C)CN([C@H](C)CO)C(=O)c2cc(NC(=O)NC3CCCCC3)ccc2O1	NOMO-1 viab inconclusive
O=C(O)CNC(=O)CN1C(=O)c2ccccc2C1=O	none (no result: Hedgehog inh)
Cc1nc2nc[nH]n2c(=O)c1NS(=O)(=O)c1ccc(C2CCCCC2)cc1	none (no result: Hedgehog inh)
CC1CCCC(C)N1C(=S)NCCCN1CCOCC1 (configuration not stated)	NOMO-1 viab 110
COC(=O)c1ccccc1NC(=O)CC(O)(C(F)(F)F)C(F)(F)F	none (no result: Hedgehog inh)
C[C@@H]1CC(=O)c2c(ccc3c2C(=O)c2cccc(O)c2C3=O)C1	none
CCOC(=O)c1oc2nc(-c3ccco3)cc(-c3ccco3)c2c1N	none (no result: Hedgehog inh)
Cc1c(Br)c([N+](=O)[O-])nn1CC(=O)Nc1cccc(C(F)(F)F)c1	NOMO-1 viab inconclusive (no result: Hedgehog inh)
C[C@@H]1CN([C@@H](C)CO)C(=O)c2cccc(NC(=O)CCCCCC(=O)Nc3ccccc3N)c2O[C@@H]1CN(C)C(=O)Nc1ccc(C(F)(F)F)cc1	NOMO-1 viab 118.3 (no result: Hedgehog inh)
Oc1cc2c(c(Cl)c1O)CCNC[C@@H]2c1ccccc1	NOMO-1 viab 111 (no result: PD-1 reverse act)
COC(=O)C1=CO[C@@H](OC2OC(O)C(O)C(O)C2CO)[C@H]2[C@@H]1C=CC21C=C([C@H](C)OC(=O)/C=C/c2ccc(OC3OC(CO)C(O)C(O)C3O)cc2)C(=O)O1 (some centres not stated)	none
Cc1cccc(-n2c(SCC(=O)O)nnc2-c2cccs2)c1C	none (no result: Hedgehog inh)
C[C@H](CS)C(=O)N1CCC[C@H]1C(=O)O	none (no result: PD-1 reverse act)
C[C@H]1CN([C@@H](C)CO)C(=O)Cc2cc(NC(=O)Nc3ccc(C(F)(F)F)cc3)ccc2O[C@@H]1CN(C)CC1CCCCC1	NOMO-1 viab 125.4
C[C@H]1CN([C@@H](C)CO)C(=O)c2cc(NC(=O)Nc3ccc(F)cc3)ccc2O[C@H]1CN(C)Cc1ccccc1	none (no result: Hedgehog inh, PD-1 reverse act)
O=C(CSc1nc2sc3c(c2c(=O)n1-c1ccccc1)CCCC3)Nc1ccccc1	none (no result: Hedgehog inh, PD-1 reverse act)
COc1ccc([N+](=O)[O-])cc1NC(=O)C(C)N(c1ccc(C)cc1)S(C)(=O)=O (configuration not stated)	NOMO-1 viab 111.8 (no result: Hedgehog inh)
COc1cccc(N(CC(=O)Nc2cccc(Cl)c2)S(C)(=O)=O)c1	none (no result: Hedgehog inh)
Cc1cc2nn(-c3ccc(C(C)C)cc3)nc2cc1NC(=O)COc1ccccc1[N+](=O)[O-]	none (no result: Hedgehog inh, PD-1 reverse act)
C[C@@H]1CN([C@H](C)CO)C(=O)c2cccc(NC(=O)Nc3ccc(F)cc3)c2O[C@@H]1CN(C)Cc1ccc(-c2ccccc2)cc1	NOMO-1 viab 82.1
COc1ccc(NC(=O)CSc2nc3c(cc2C#N)CCCCC3)cc1OC	none (no result: Hedgehog inh)
N=C1S/C(=C/c2ccccc2)C(=O)N1c1nonc1N	none
Cc1ccc([N+](=O)[O-])cc1NC(=O)C1CCCN(S(=O)(=O)c2ccc(Cl)cc2)C1 (configuration not stated)	none (no result: Hedgehog inh)
C[C@H](CO)N1C[C@H](C)[C@H](CN(C)Cc2ccc(C(F)(F)F)cc2)Oc2ccc(NS(=O)(=O)c3ccc(F)cc3)cc2CC1=O	NOMO-1 viab 103 (no result: Hedgehog inh, PD-1 reverse act)
